Results on 40 compounds are retold here after PubChem BioAssay AID493185 (National Center for Advancing Translational Sciences (NCATS), 2011).

SMILES strings stand for the structures. Activity calls are given as the source filed them. Entries that show only a call come without a potency. Calls follow the shape of the dose curve; as a rule, active = well fitted activation curve with a large enough effect; inconclusive = small, poorly fitted or top-dose-only effect; inactive = no such curve, though single readings can be large or run the other way.
Potency is read from the fitted curve at half-maximal effect.

The nature of the test: Counterscreen for Identifying a Potential Treatment of Ataxia-Telangiectasia: Hit Validation. The following applies: cell-free AlphaLISA/AlphaScreen artifact counterscreen, PBS only, no cells; series mostly up to 76.9 µM. The method, boiled down:
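Without cells, compounds at up to 76.7 uM final were combined with premixed anti-pKAP1/anti-KAP1 AlphaLISA bead reagents, protease inhibitors and lysis buffer; signal read after 6 hr at 25C to flag assay-platform artifacts.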
For the compound `CCOC(=O)c1cccc(N2C(=O)C3C4C=CC(CC4)C3C2=O)c1` (stereo not given), the Potency result was “inactive”. With `OC(CN1CCCCC1)Cn1c2ccc(Cl)cc2c2cc(Cl)ccc21` (stereo not given), the Potency result was “inactive”. To `COc1ccc(CCn2c(S)nc3ccccc3c2=O)cc1` belongs “inactive”. Regarding `CC1=NN(C(C#N)c2ccc([N+](=O)[O-])cc2)C(C)(C)C1` (stereo not given), the Potency result is “inactive”. For `CCOC(=O)c1ccccc1NC(=O)c1ccc2nc[nH]c2c1`, the Potency result is “inactive”. For `CCCN1CN(c2ccccc2)C(=S)N(c2ccccc2)C1`, the Potency entry is “inactive”.

On to `CCn1c(=NC(=O)CN2C(=O)CCC2=O)sc2c(OC)ccc(OC)c21`, for which the Potency entry was “inactive”. To `O=C(Nc1ccccc1Oc1ccccc1)c1cccs1` belongs “inactive”. The value for `CCn1c(SCc2cccc(F)c2)nnc1-c1ccncc1` was “inactive”.

With `O=C(COc1ccccc1Cl)NCCCNC(=O)c1cnccn1`, the Potency result is “inactive”. To `Cc1ccc(NC(=O)Nc2cccnc2)cc1NC(=O)Nc1cccnc1` belongs “inactive”; to `CCNC(=S)N(CCc1c(C)[nH]c2ccccc12)Cc1cccnc1`, “inactive”; to `CC(=O)/C(N=Nc1nc2c([nH]1)c(=O)n(C)c(=O)n2C)=C(\C)O`, “inactive”. The value for `CC12CCC(C(=O)NNc3ccc([N+](=O)[O-])cc3)(OC1=O)C2(C)C` (stereo not given) was “inactive”. As for `CCOc1ccc(C(=O)NC(=S)Nc2cccnc2)cc1[N+](=O)[O-]`, the Potency entry was “inactive”. To `CCOC(=O)C1CCN(C(=O)c2cc3cc(Cl)ccc3[nH]2)CC1` belongs “inactive”; to `CCCN1C2CCCC1CC(NC(=S)Nc1cccc(C)c1C)C2` (stereo not given), “inactive”. For the compound `O=C(Nc1cnn(C23CC4CC(CC(C4)C2)C3)c1)c1cnn2cccnc12`, the Potency entry was “inactive”. For the compound `O=C(O)c1ccc(/C=C/c2nc3ccccc3c(=O)[nH]2)cc1`, the Potency entry is “inactive”. To `COc1ccccc1Nc1nc(NCCCN(C)C)nc(N)c1[N+](=O)[O-]` belongs “inactive”; to `COC(=O)Cn1ccc2cc(S(=O)(=O)N3CCCCC3)ccc21`, “inactive”. The value for `COc1ccc2c(c1)c(N=NC(N)=S)c(O)n2CC(=O)c1ccccc1` was “inactive”; that for `CCOc1cccc(-c2nnc(SCC(=O)Nc3cc(C)ccc3OC)n2N)c1` was “inactive”. The value for `Cc1nn(C)c(Cl)c1CN1CCN(C2CCCC2)C(CCO)C1` (stereo not given) was “inactive”. Turning to `CN1C[C@@H]2C(c3ccccc3)C3(c4ccccc4)CC2(C3)[C@H]1c1ccccc1` (stereo not given in full), the Potency result is “inactive”. To `O=C(c1ccc(F)cc1)N1CCC(c2ccccc2)C1` (stereo not given) belongs “inactive”. As for `Oc1ccc(-c2nccc(-c3ccc(F)cc3)n2)cc1`, the Potency entry was “inactive”. The value for `O=C(NC12CC3CC(CC(C3)C1)C2)c1cccc(OC(F)F)c1` was “inactive”. On to `O=C(CN1CCN(Cc2ccccc2)CC1)Nc1ccc(Cl)cc1`, for which the Potency entry was “inactive”. In the case of `C=CCN1C(=O)/C(=C/C(=O)OC)S/C1=N\NC(=O)c1ccccc1`, the Potency result was “inactive”. To `O=C(O)CCCN1C(=O)/C(=C/C=C/c2ccco2)SC1=S` belongs “inactive”; to `c1ccc2c(c1)nc(Nc1ccc(N3CCCCC3)cc1)c1nncn12`, “inactive”.

As for `C=Cc1c(C)c2cc3[nH]c(cc4nc(cc5nc(cc1[nH]2)C(C)=C5CCC(=O)O)C(CCC(=O)O)=C4C)c(C)c3C=C`, the Potency was 29.2 µM (active). Consider `Fc1ccc(C2N(c3ccccc3)C(=S)N3CCCN23)cc1` (stereo not given), for which the Potency result is “inactive”. The value for `Cn1c(=O)[nH]c(=O)c2[nH]c(N(Cc3ccccc3)Cc3ccccc3)nc21` was “inactive”; that for `CNC(=S)N(CCO)Cc1cc2cc3c(cc2[nH]c1=O)OCCO3` was “inactive”. The value for `CCN1CCN(CC(=O)Nc2ccc(C(C)=O)cc2)CC1` was “inactive”.

With `Cc1ccc(C)c(-c2csc(Nc3ncccn3)n2)c1`, the Potency result is “inactive”. For `c1ccc(CSc2nnc(-c3ccco3)n2Cc2ccco2)cc1`, the Potency entry is “inactive”.

As to `CCc1ccc(C2c3[nH]c4ccccc4c3CCN2C(=O)c2cc[n+]([O-])cc2)cc1` (stereo not given), the Potency result was “inactive”.
